MITF TRPM1 HTS: increases MITF-driven TRPM1 promoter luciferase signal. SK-MEL-5 TRPM1-promoter luciferase, 24 h; % of positive control, neutral wells = 0. activation, % at 12.5 µM. actives 0.75% (n = 300,000). AID 588334;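 active means mean activation of at least 80% with every replicate also reaching 80%; inconclusive means mean reaches 80% but some replicate falls short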;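 further: 0% = neutral control wells and 100% = parthenolide positive control wells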
GAA850 FXN act: frataxin GAA850 promoter activation; HEK293 lucGAA850 FXN promoter luciferase reporter, 24 h; percent of 10 µM SAHA response; activation, % at 6 µM; actives 0.56% (n = 360,000); AID 540364;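 active means activation above the average of all compounds screened plus 3 SD, cutoff fixed separately per campaign, cut at about 7.5% in these data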;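 further: 0% = DMSO wells and 100% = 10 µM SAHA wells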
esBAF inh: SWI/SNF esBAF complex inhibition; mouse ES cells, Bmi1-luciferase knock-in reporter, 24 h; 100% = twice the neutral-well signal; AID 602393; actives 2% (n = 350,000); reporter increase, % at 12.5 µM; in the data active means activation above about 40%; inconclusive means no clear call, values can overlap the other calls;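 further: 0% = median of the plate's neutral control wells and 100% = double that signal; a rise in the Bmi1 reporter signal indicates esBAF inhibition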
Wnt act: activators of Wnt/beta-catenin signaling | actives 1.2% (n = 300,000) | activation, % at 9.35 µM | Wnt/beta-catenin reporter cell assay, activator, plate reader; in the data active means activation above about 30%, passing the limit was not always enough; inconclusive means no clear call, values can overlap the other calls;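 further: 0% = neutral control wells and 100% = positive control wells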
* marks the source's active call; other numbers are inactive results; ? = inconclusive; nt = not tested or not shown. This is a sample that favours compounds with a hit; in the whole collection about 2.8% have one here.

SMILES	MITF TRPM1 HTS	GAA850 FXN act	esBAF inh	Wnt act
CCN(CC)C(=O)N1CCn2c(nc3ccccc32)C1	-4	0	nt	nt
O=[N+]([O-])c1ccccc1/C=C/c1ccc2ccccc2n1	75	4	52*	12
CN(C)c1ccc(NC(=O)c2sc(SCC(=O)Nc3nccs3)nc2N)cc1	12	7	53*	47*
CC1(C)CC(NC(=O)C2CCC(=O)N(Cc3ccccc3F)C2)CC(C)(C)C1 (stereo unspecified)	29	3	47*	13
C[C@@H]1CN([C@H](C)CO)C(=O)Cc2cc(NC(=O)CCN3CCOCC3)ccc2O[C@@H]1CN(C)S(=O)(=O)c1ccc(Cl)cc1	nt	nt	3	nt
O=C(NCCc1ccccc1)Nc1ccc2c(c1)OCO2	34	2	nt	13
COc1ccc(CCNC(=O)COC(=O)/C=C/c2ccc3c(c2)OCO3)cc1	14	2	47*	-3
Cc1ccc(S(=O)(=O)Nc2ccc3c(c2)CC(=O)N([C@@H](C)CO)C[C@@H](C)[C@H](CN(C)S(=O)(=O)c2cn(C)cn2)O3)cc1	nt	nt	3	nt
N#C[C@H]1[C@H](c2ccc(C3=CCCCC3)cc2)[C@@H](CO)N1C(=O)NC1CCCCC1	nt	nt	-4	nt
CCCNC(=O)C[C@H]1CC[C@H]2[C@@H](COC[C@@H](O)CN2C(=O)Nc2ccc3c(c2)OCO3)O1	nt	nt	41*	nt
CC(=O)OC[C@H]1O[C@@H](n2ncc(=O)[nH]c2=O)[C@H](OC(C)=O)[C@@H]1OC(C)=O	nt	-8	48*	nt
COC(=O)c1ccc2c(c1)c(C#Cc1ccccc1)c(-c1ccccc1)n2C	80	1	47*	-1
CCN(CC)C(=O)COc1ccc(-c2ccccc2)cc1	48	4	50*	nt
CC(C)C(=O)Nc1cccc(NC(=S)NC(=O)c2ccc([N+](=O)[O-])cc2)c1	10	-1	5	-1
CCCc1ccc2oc(C(=O)N(Cc3nccn3C)C(C)C)c(C)c2c1	22	3	19	7
O=C(Nc1ccc(F)cc1)Nc1ccc2c(c1)OCO2	104*	2	66*	27
CC(C)NC(=O)N(C)C[C@H]1Oc2ccc(NS(=O)(=O)c3ccc(Cl)cc3)cc2C(=O)N([C@@H](C)CO)C[C@H]1C	nt	nt	-3	nt
O=C(Nc1ccc(Nc2ccccc2)cc1)c1ccc(Cl)cc1Cl	nt	-2	nt	-1
Cc1cc(C)cc(NC(=O)N2CCc3ccccc3C2)c1	75	1	45*	12
Cc1cc(C)n(C(=O)CNc2ccc(C)c(C)c2)n1	2	3	63*	nt
COc1ncccc1-c1nnn(-c2ccc(Cl)c(Cl)c2)n1	102*	4	88*	39*
C[C@H](CO)N1C[C@H](C)[C@H](CN(C)C(=O)NC2CCCCC2)Oc2ccc(NC(=O)Cc3ccccc3)cc2C1=O	nt	nt	1	nt
O=C(Nc1ccc(-c2ccc3nncn3n2)cc1)C1CCCC1	49	3	14	44*
CO[C@@H]1CN(C)C(=O)c2cc(NC(=O)C3CC3)ccc2OC[C@@H](C)N(C(=O)CN(C)C)C[C@@H]1C	nt	nt	2	nt
O=C1/C(=C/c2ccc(O)cc2)COc2ccccc21	36	3	22	31*
SMILES	MITF TRPM1 HTS	GAA850 FXN act	esBAF inh	Wnt act
Cc1ccc(-c2nc3ccc(Br)cn3c2Cc2cccc(F)c2)cc1	nt	nt	51*	-2
COc1ccc(NC(=O)Nc2ccc3c(c2)CC(=O)N([C@H](C)CO)C[C@@H](C)[C@@H](CN(C)C(=O)Nc2ccc4c(c2)OCO4)O3)cc1	nt	nt	1	nt
C[C@@H]1CCCCO[C@H](CN(C)C(=O)Nc2ccc(C(F)(F)F)cc2)[C@@H](C)CN([C@H](C)CO)C(=O)c2cc(NC(=O)Nc3cccc4ccccc34)ccc2O1	nt	nt	2	nt
O=C(Nc1ccccc1Br)c1ccc(N2CCCC2=O)cc1	87*	4	55*	37*
CCCOc1ccc(-c2cnc(SCC(N)=O)nc2N)cc1	7	1	10	-3
C[C@@H]1CN([C@H](C)CO)C(=O)c2cc(N(C)C)ccc2O[C@H]1CN(C)C(=O)Nc1ccc2c(c1)OCO2	nt	nt	-3	nt
CCn1c(SCC(=O)c2ccccc2)nnc1-c1cnccn1	nt	6	50*	36*
O=C(Nc1ccc(Br)cc1)c1cc2ccccn2n1	35	2	nt	53*
O=C(Nc1ccc(Cl)cc1Cl)c1cc2ccccc2o1	nt	2	0	14
CN(C)c1ccc(NC(=O)c2sc(SCC(=O)Nc3ccc(Br)cc3)nc2N)cc1	9	1	nt	nt
Cc1c(Cl)cccc1NC(=O)c1cc(-c2ccccc2O)n[nH]1	74	2	49*	10
Cc1ccc(S(=O)(=O)N(C)C[C@H]2Oc3ccc(NS(=O)(=O)c4cccs4)cc3C(=O)N([C@H](C)CO)C[C@@H]2C)cc1	nt	nt	1	nt
O=C(Nc1ccc(F)cc1)N[C@H]1CC[C@@H](CCn2cc(C3(O)CCCC3)nn2)O[C@H]1CO	nt	nt	5	nt
Clc1ccc(-c2nnc(-c3ccc(Br)o3)o2)c(Cl)c1	126*	1	38	nt
c1ccc(-c2ccc3sccc3n2)cc1	116*	3	nt	48*
COc1cc(/C=C/C(=O)OCC(=O)NCCc2ccccc2)cc(OC)c1OC	2	0	nt	41*
N#C/C(=C\c1ccccc1O)C(=O)Nc1cccnc1	94*	3	41	36*
c1ccc(-n2ncc3c(NCc4cccnc4)ncnc32)cc1	47	3	nt	nt
CC=Cc1ccc2n(c1=O)C[C@@H]1[C@@H](CO)[C@H](C(=O)NCC(F)(F)F)N(CC3CC3)[C@H]21 (mixture of isomers)	nt	nt	-1	nt
CCOC(=O)C1CCCN(C(=O)c2ccc3nc(-c4cccc(OC)c4)oc3c2)C1 (stereo unspecified)	26	-2	48*	17
CO[C@@H]1CN(C)C(=O)c2cc(NC(C)=O)ccc2OC[C@H](C)N(CC2CC2)C[C@@H]1C	nt	nt	-5	nt
O=C(CCN1C(=O)c2cccc3cccc(c23)C1=O)N1CCOCC1	83*	5	53*	26
Cc1ccccc1NC(=O)COC(=O)c1ccc(S(C)(=O)=O)c([N+](=O)[O-])c1	-14	4	nt	-6
C[C@@H]1CN([C@@H](C)CO)C(=O)c2cc(NC(=O)Nc3ccc(C(F)(F)F)cc3)ccc2O[C@H]1CN(C)C(=O)Nc1cccc2ccccc12	nt	nt	2	nt
CC(c1ccco1)N(C(=O)COc1ccc(Cl)cc1)c1ccccn1 (stereo unspecified)	34	3	72*	nt
SMILES	MITF TRPM1 HTS	GAA850 FXN act	esBAF inh	Wnt act
COc1cccc(NC(=S)N2CCC(NC(=O)C3CCCCC3)CC2)c1	-2	1	-2	-1
CSCCC(NC(=O)OC(C)(C)C)C(=O)Oc1ccc2c(=O)c(-c3ccc4c(c3)OCCO4)coc2c1 (stereo unspecified)	nt	1	-5	37*
Cc1ccc(NC(=O)C(=O)NNC(=O)c2cccs2)cc1	7	2	nt	2
C[C@@H]1CN([C@@H](C)CO)C(=O)Cc2cc(NC(=O)C3CCCCC3)ccc2O[C@@H]1CN(C)C(=O)NC1CCCCC1	nt	nt	4	nt
O=C(N/N=C/c1cc(Br)cc(Cl)c1O)c1ccc2c(c1)OCO2	nt	-1	nt	-3
O=C(C1CCOCC1)N1CC[C@H]2[C@H](CO)Nc3ccc(Br)cc3[C@H]21	nt	nt	-5	nt
CCC(=O)Oc1ccc(C(=O)Nc2ccc3c(c2)OCO3)cc1	42	4	nt	20
CC(=O)Nc1cccc(OCC(=O)Nc2ccccc2)c1	nt	5	45*	38*
